Reference: PubChem BioAssay (NCATS)
Several values for one entry are separate records, joined by “and”; a condition that tells them apart may be missing. Identical values can stand only once. Inconclusive results are not listed. Activity calls are given as the source filed them. Unless noted, calls come from the whole dose curve; as a rule, active = well fitted curve in the direction sought with a large enough effect; inconclusive = small, poorly fitted or top-dose-only effect, or another doubt; inactive = no such curve, though single readings can be large; an effect the other way counts as inactive or inconclusive.

Assays:
[1] = Nrf2 qHTS screen for inhibitors: Validation (AID 493153; active = well fitted inhibition curve with a large enough effect in the main read-out, with a control signal flat, not every such curve was filed as active; note: potency is the fitted concentration of half-maximal effect); conditions: Potency: luciferase luminescence; viability change: measured here: cytotoxicity max response
Outline: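 A549 cells carrying ARE-firefly luciferase reporter, 5000 cells/well in 5% FBS OPTI-MEM, treated with compound over a concentration series for 18-24 h at 37 C. Luciferase luminescence gave Nrf2 activity; CellTiter-Fluor fluorescence gave viability.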

[2] = qHTS for Inhibitors of Cell Surface uPA Generation: Validation Assay (AID 493164)
Outline: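 RAW 264.7 cells (4000/well) were plated overnight, then exposed for 18 h at 37 C, 5% CO2 to compounds in a 7-point 1:5 titration (2.45 nM–38.3 uM final). Intracellular ATP was read by ATP-Lite luminescence.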

[3] = molecular target: Galactokinase (Homo sapiens) (UniProt P51570); assay: qHTS Validation Assay for Inhibitors of Human Galactokinase (GALK) (AID 493189); note: potency is the fitted concentration of half-maximal effect
Galactokinase (Homo sapiens), sequence (P51570 whole entry, looked up): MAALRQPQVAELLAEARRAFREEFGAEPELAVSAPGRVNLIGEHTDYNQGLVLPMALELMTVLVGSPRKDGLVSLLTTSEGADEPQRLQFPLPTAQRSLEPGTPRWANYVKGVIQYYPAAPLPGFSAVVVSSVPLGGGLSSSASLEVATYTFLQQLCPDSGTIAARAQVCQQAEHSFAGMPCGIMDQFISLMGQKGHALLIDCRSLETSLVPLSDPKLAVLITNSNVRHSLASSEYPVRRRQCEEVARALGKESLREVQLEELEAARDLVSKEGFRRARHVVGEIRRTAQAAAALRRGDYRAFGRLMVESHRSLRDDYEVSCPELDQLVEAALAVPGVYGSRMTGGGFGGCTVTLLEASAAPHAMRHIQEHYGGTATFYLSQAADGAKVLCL
Outline: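 5 nM GALK / 100 uM galactose / 35 uM ATP, 20 mM HEPES pH8.0, 5 mM MgCl2, 60 mM NaCl, 1 mM DTT, 0.01% BSA (final). RT 1 h; Kinase-Glo Plus luminescence.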

[4] = molecular target: Phosphoglycerate kinase, glycosomal (Trypanosoma brucei brucei) (UniProt P07378); assay: qHTS Validation Assay to Find Inhibitors of Phosphoglycerate Kinase (AID 504547)
Phosphoglycerate kinase, glycosomal (Trypanosoma brucei brucei), sequence (P07378 whole entry, looked up): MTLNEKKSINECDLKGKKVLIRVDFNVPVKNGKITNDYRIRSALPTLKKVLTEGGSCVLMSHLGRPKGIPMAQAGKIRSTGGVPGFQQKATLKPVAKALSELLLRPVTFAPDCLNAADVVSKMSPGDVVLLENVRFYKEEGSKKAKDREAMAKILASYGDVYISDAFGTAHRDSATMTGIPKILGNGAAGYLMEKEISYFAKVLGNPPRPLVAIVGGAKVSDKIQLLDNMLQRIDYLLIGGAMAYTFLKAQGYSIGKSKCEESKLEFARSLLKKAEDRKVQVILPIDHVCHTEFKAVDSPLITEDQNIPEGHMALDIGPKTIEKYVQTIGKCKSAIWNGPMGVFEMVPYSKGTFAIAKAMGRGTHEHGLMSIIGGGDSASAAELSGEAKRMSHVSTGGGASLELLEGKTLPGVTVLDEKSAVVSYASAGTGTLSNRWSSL
Outline: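 Substrate/PGK mix plus compound; reaction started with GAPDH (100nM final) to form 1,3-BPG; 60 min RT; Kinase-Glo Plus 10 min; luminescence. TEA 100mM pH 7.6, MgCl2 5mM, Tween-20 0.01%.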

[5] = molecular target: phosphoglycerate mutase (Leishmania major) (UniProt Q4Q090); assay: qHTS Validation Assay to Find Inhibitors of Phosphoglycerate Mutase (AID 504548); conditions: Potency: inhibition qHTS; note: series mostly up to about 58 µM
phosphoglycerate mutase (Leishmania major), sequence (Q4Q090 1-553): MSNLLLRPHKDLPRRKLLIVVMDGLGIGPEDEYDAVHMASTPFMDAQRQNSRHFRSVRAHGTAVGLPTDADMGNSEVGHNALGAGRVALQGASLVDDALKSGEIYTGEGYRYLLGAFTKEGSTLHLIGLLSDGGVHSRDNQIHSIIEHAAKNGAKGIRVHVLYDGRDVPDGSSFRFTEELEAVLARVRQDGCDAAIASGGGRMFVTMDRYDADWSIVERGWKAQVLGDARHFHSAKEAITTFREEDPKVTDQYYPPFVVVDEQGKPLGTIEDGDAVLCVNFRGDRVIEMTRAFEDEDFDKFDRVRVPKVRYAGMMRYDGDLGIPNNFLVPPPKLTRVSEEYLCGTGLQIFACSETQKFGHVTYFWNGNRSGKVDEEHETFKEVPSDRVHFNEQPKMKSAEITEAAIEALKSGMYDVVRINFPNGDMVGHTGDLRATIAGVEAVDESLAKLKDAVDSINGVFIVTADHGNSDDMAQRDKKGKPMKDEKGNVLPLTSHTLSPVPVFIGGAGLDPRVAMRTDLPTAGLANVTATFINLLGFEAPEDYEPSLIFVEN
Outline: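 Lm PGAM at 1.25 nM final with substrate in 100 mM TEA pH 7.6, 5 mM MgCl2, 0.01% Tween-20; 45 min at room temperature. Kinase-GloPlus added, 10 min, end-point luminescence read.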

[6] = molecular target: Ubiquitin carboxyl-terminal hydrolase 1 (Homo sapiens) (UniProt O94782); assay: Inhibitors of USP1/UAF1: Pilot qHTS (AID 504865); note: nearly all actives have a fitted effect of over 35% in size; note: potency is the fitted concentration of half-maximal effect
Ubiquitin carboxyl-terminal hydrolase 1 (Homo sapiens), sequence (O94782 whole entry, looked up): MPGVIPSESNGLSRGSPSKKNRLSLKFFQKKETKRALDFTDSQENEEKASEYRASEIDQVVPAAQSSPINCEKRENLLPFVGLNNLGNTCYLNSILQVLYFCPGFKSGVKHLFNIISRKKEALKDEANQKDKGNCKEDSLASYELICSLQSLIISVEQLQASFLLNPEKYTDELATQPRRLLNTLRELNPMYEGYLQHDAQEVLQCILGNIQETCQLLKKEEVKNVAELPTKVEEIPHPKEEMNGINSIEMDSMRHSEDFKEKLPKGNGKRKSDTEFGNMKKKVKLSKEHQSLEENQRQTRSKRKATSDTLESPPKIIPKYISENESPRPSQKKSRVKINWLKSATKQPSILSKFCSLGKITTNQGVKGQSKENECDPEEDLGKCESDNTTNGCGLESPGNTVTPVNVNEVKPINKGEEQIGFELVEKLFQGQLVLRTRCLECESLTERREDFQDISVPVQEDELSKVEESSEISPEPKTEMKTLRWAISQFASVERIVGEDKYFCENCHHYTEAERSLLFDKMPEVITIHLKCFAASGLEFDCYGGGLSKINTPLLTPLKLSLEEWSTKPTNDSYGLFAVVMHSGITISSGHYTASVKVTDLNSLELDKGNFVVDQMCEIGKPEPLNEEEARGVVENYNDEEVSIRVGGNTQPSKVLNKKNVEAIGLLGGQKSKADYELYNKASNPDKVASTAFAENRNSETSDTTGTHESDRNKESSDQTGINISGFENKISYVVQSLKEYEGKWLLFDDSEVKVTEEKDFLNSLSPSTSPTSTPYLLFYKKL
Outline: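 In 50mM HEPES pH 7.8 containing 0.5mM EDTA, 1mM TCEP, 0.1 mg/ml BSA and 0.01% Tween-20, 1nM USP1/UAF1 is exposed to compound for 15 min, then Ub-Rho (150nM final) is added and fluorescence is read over time.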

[7] = qHTS for Inhibitors of ATXN expression: Validation of Cytotoxic Assay (AID 588349); note: potency is the fitted concentration of half-maximal effect
Outline: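 HEK293 cells treated with titrated compound for 72 hr at 37 degrees C; viability read as intracellular ATP by CellTiter Glo luminescence.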

[8] = qHTS for Inhibitors of ATXN expression: Validation (AID 588378); note: nearly all actives have a fitted effect of over 75% in size; note: potency is the fitted concentration of half-maximal effect
Outline: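 Compounds were pinned onto attached HEK293 cells carrying an ATXN2-firefly luciferase construct and incubated 24 hrs at 37 degrees C. Each well then received a fluorescent viability reagent followed by luciferase substrate for end-point luminescence.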

[9] = molecular target: Peptidyl-prolyl cis-trans isomerase NIMA-interacting 1 (Homo sapiens) (UniProt Q13526); assay: qHTS Validation Assay to Find Inhibitors of Pin1 (AID 504536; active = well fitted inhibition curve with a large enough effect in the polarisation, with a control signal flat, not every such curve was filed as active; the % refers to the polarisation; note: potency is the fitted concentration of half-maximal effect)
Peptidyl-prolyl cis-trans isomerase NIMA-interacting 1 (Homo sapiens), sequence (Q13526 whole entry, looked up): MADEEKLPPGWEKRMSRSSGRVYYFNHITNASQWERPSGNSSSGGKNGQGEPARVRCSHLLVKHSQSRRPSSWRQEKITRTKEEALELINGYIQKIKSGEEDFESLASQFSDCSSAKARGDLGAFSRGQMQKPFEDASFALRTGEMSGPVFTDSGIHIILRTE
Outline: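 Fluorescence polarization competition: compounds (titration) displace HiFluor-488-labeled Pin1-1b peptide from Pin1 (0.3 uM final) in pH 7.5 HEPES buffer with DTT, 10 min at room temperature; %Activity normalized to no-enzyme wells, curves fitted.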

[10] = Validation screen for small molecules that induce DNA re-replication in SW480 colon adenocarcinoma cells (AID 504364)
Outline: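 SW480 cells (250/well) exposed 48 h at 37 C, 5% CO2, then Hoechst-stained 40 min. Nuclear DNA content imaged by fluorescence scanning (405 nm excitation, 500-530 nm emission); re-replication scored as increased nuclei with elevated intensity.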

NC(N)=[N+]1CCc2ccccc2C1
active: Potency [1] 16.4 µM
inactive: outcome [2] | Potency [3] | Potency [4] | Potency [5] | Potency [6] | Potency [7] | Potency [8]
6.22%: viability change [1]

CSC(N)=NCCC[C@H](N)C(=O)O
inactive: Potency [1] | outcome [2] | Potency [3] | Potency [9] | Potency [4] | Potency [6] | Potency [7] | Potency [8]
-16.2%: viability change [1]

CNc1cc(NS(=O)(=O)c2ccc(N)cc2)nc(NC)n1
inactive: Potency [1] | outcome [2] | Potency [3] | Potency [9] | Potency [4] | Potency [5] | Potency [6] | Potency [7] | Potency [8]
6.74%: viability change [1]

C=CCN1CCc2cc(O)c(O)cc2C(c2ccccc2)C1 (stereo not drawn)
inactive: Potency [1] | outcome [2] | Potency [3] | Potency [9] | Potency [4] | Potency [5] | Potency [6]
-2.64%: viability change [1]

CC(=O)NNC(=O)N1Cc2ccccc2Oc2ccc(Cl)cc21
-4.76%: viability change [1]
inactive: Potency [1] | outcome [2] | Potency [3] | Potency [5] | Potency [6] | Potency [7] | Potency [8]

C[C@H](NC(=O)/C(C#N)=C/c1ccc(O)c(O)c1)c1ccccc1
-7.12%: viability change [1]
inactive: Potency [1] | outcome [2] | Potency [3] | Potency [9] | Potency [4] | Potency [5] | Potency [6]

NC(N)=N[C@@H](CCC(=O)O)C(=O)O
6.59%: viability change [1]
inactive: Potency [1] | outcome [2] | Potency [3] | Potency [9] | Potency [4] | Potency [5] | Potency [6] | Potency [8]

O=c1onc2cnc3ccccc3n12
-4.79%: viability change [1]
inactive: Potency [1] | outcome [2] | Potency [3] | Potency [9] | Potency [5] | Potency [6] | Potency [7] | Potency [8]

NCC(O)c1ccc(O)c(O)c1 (stereo not drawn)
inactive: Potency [1] | outcome [2] | Potency [3] | Potency [10] | Potency [5] | Potency [6] | Potency [7] | Potency [8]
3.36%: viability change [1]

Oc1ccc(Cn2cc[nH]c2=S)cc1
0.593%: viability change [1]
inactive: Potency [1] | outcome [2] | Potency [3] | Potency [9] | Potency [4] | Potency [5] | Potency [6] | Potency [7] | Potency [8]

O=C1OC(=O)C2C3CCC(O3)C12 (stereo not drawn)
inactive: Potency [1] | outcome [2] | Potency [3] | Potency [9] | Potency [4] | Potency [5] | Potency [6] | Potency [7] | Potency [8]
-3.78%: viability change [1]

O=c1[nH]ccc2c(O)cccc12
inactive: Potency [1] | outcome [2] | Potency [3] | Potency [4] | Potency [5] | Potency [6] | Potency [7] | Potency [8]
-2.46%: viability change [1]

Cc1nc(N=Nc2cc(S(=O)(=O)O)c3cc([N+](=O)[O-])cc(S(=O)(=O)O)c3c2)c(COP(=O)(O)O)c(C=O)c1O
-14.8%: viability change [1]
inactive: Potency [1] | outcome [2] | Potency [3] | Potency [4] | Potency [5] | Potency [7] | Potency [8]
active: Potency [6] 50.1 µM and 39.8 µM

Cc1cccc(C2CN(C)CCc3c2cc(O)c(O)c3Cl)c1 (stereo not drawn)
inactive: Potency [1] | outcome [2] | Potency [3] | Potency [4] | Potency [5] | Potency [6]
-5.5%: viability change [1]

Nn1nnc2ccccc21
-0.567%: viability change [1]
inactive: Potency [1] | outcome [2] | Potency [3] | Potency [9] | Potency [4] | Potency [5] | Potency [6] | Potency [7] | Potency [8]

COc1ccc(CCN(C)CCc2ccc(OC)c(OC)c2)cc1OC
inactive: Potency [1] | outcome [2] | Potency [3] | Potency [9] | Potency [4] | Potency [5] | Potency [6] | Potency [8]
4.35%: viability change [1]

CC(=O)C(C)=O
-3.11%: viability change [1]
inactive: Potency [1] | outcome [2] | Potency [3] | Potency [9] | Potency [4] | Potency [5] | Potency [6] | Potency [8]

NS(=O)(=O)c1cccc2c1c([N+](=O)[O-])cc1nc(O)c(O)nc12
-15.2%: viability change [1]
inactive: Potency [1] | outcome [2] | Potency [3] | Potency [10] | Potency [4] | Potency [5] | Potency [8]

N[C@H](C(=O)O)[C@H](O)C(=O)O
inactive: Potency [1] | outcome [2] | Potency [3] | Potency [10] | Potency [5] | Potency [6] | Potency [7] | Potency [8]
7.86%: viability change [1]

NC1(C(=O)O)CC1
inactive: Potency [1] | outcome [2] | Potency [3] | Potency [9] | Potency [4] | Potency [5] | Potency [6] | Potency [8]
4.01%: viability change [1]

C=CCN1CCc2c(cc(O)c(O)c2Cl)C(c2ccccc2)C1 (stereo not drawn)
inactive: Potency [1] | outcome [2] | Potency [3] | Potency [9] | Potency [4] | Potency [5] | Potency [6]
-2.43%: viability change [1]

O=C(O)C1=CC(=C(c2ccc(O)c(C(=O)O)c2)c2ccc(O)c(C(=O)O)c2)C=CC1=O
-5.86%: viability change [1]
inactive: Potency [1] | outcome [2] | Potency [7] | Potency [8]
active: Potency [3] 14.1 µM | Potency [9] 0.675 µM | Potency [6] 8.91 µM

CC[C@@H]1Cc2cc(O)ccc2C2=C1c1ccc(O)cc1C[C@H]2CC
1.92%: viability change [1]
active: Potency [7] 22.4 µM | Potency [8] 15.8 µM
inactive: Potency [1] | outcome [2] | Potency [3] | Potency [9] | Potency [5] | Potency [6]

COC(=O)C(N)Cc1ccc(Cl)cc1 (stereo not drawn)
inactive: Potency [1] | outcome [2] | Potency [3] | Potency [9] | Potency [4] | Potency [5] | Potency [6] | Potency [7] | Potency [8]
9.57%: viability change [1]

CCCn1c(=O)c2c(ncn2C)n(CCC)c1=O
3.43%: viability change [1]
inactive: Potency [1] | outcome [2] | Potency [3] | Potency [9] | Potency [4] | Potency [5] | Potency [6] | Potency [7] | Potency [8]
